23 sequences from the OligoGym collection can be followed below.
Further: reference of the scale not given here.

One assay deals with VAMP1. Put plainly: pooled miR-30 sensor sort-seq; sequence = guide strand. As to conditions: shRNA.
As for ATGATCATCATCTTGCAGTTTT, the sensor-assay potency score (higher = more potent) was -0.861.

As for ATAACTACCACGATGATGGCAC, the sensor-assay potency score (higher = more potent) was 0.289.

For the sequence TTTGGTGGAAGTACAACTGTTG, the sensor-assay potency score (higher = more potent) was 0.106.

For TTTAGCTTGGCAGCACTGCTCT, the sensor-assay potency score (higher = more potent) was -0.465.

TAGTCGTCTGTTACTGGTCATG: the sensor-assay potency score (higher = more potent) was -1.49.

The sequence TTGACTGCAAAGTCCCAGGGTT came in with a sensor-assay potency score (higher = more potent) of 0.215.

On to AGCATGATCATCATCTTGCAGT, for which the sensor-assay potency score (higher = more potent) is -1.92.

On to TTTTGTTGCACATTTGCTCATG, for which the sensor-assay potency score (higher = more potent) is -0.374.

As for TGCTGTAGTCGTCTGTTACTGG, the sensor-assay potency score (higher = more potent) is -0.0703.

For the sequence TTACTGGTCATGTTAGGAGGAG, the sensor-assay potency score (higher = more potent) was -0.535.

As to TATGATGTCCACCACCTCCTCC, the sensor-assay potency score (higher = more potent) was -0.679.

On to TAGCTTGGCAGCACTGCTCTCA, for which the sensor-assay potency score (higher = more potent) was -0.655.

Another assay addresses VAMP8. The assay is described as above. As to conditions: shRNA.
Turning to TTTGCAGGTTCCGCACACGATC, the sensor-assay potency score (higher = more potent) was -1.07.

For AAGGACAATCATCTTCACGTTC, the sensor-assay potency score (higher = more potent) is -0.269.

On to TTTCGAGCCACCTTCTGCGATG, for which the sensor-assay potency score (higher = more potent) is -0.89.

As for TAATATTCTTAACTCCCTCCAC, the sensor-assay potency score (higher = more potent) came to 0.103.

ATCTTCACGTTCTTCCACCAGA: the sensor-assay potency score (higher = more potent) is -1.17.

Consider ATCATCTTCACGTTCTTCCACC, for which the sensor-assay potency score (higher = more potent) is -0.825.

Take ATGTCGTCTTGAAGTGCTCAGA: the sensor-assay potency score (higher = more potent) is -1.56.

On to TCTTCCACCAGAATTTTCGAGC, for which the sensor-assay potency score (higher = more potent) was -0.564.

With AGATCCTCTGTCTTGTTGCGGA, the sensor-assay potency score (higher = more potent) is -1.4.

Take TTCTGGGTCATAATATTCTTAA: the sensor-assay potency score (higher = more potent) is -1.25.

With ATGATAAAAACAATCACGCAGA, the sensor-assay potency score (higher = more potent) was -0.843.
